Data taken from PubChem BioAssay (NCI).
This is part of a sample that, as a whole, favours compounds with a hit. Of some 83,000 tested, about 20% had one in any assay.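 Results are percent growth after 48 hours of single-concentration exposure. 100 means growth as in untreated cells, lower positive values show inhibition; negative values down to -100 show cell death.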 Active and inactive are the calls of the source. The calls were made as follows: active = growth percent below 10; inactive = the rest.

Columns and labels:
Experiment in all cases: NCI-60 one-dose screen, 48 h (100 = growth as untreated, 0 = no growth, -100 = all killed)
Conditions in all cases: 10 µM unless noted
[1] = test system: NCI-H23 lung
[2] = test system: NCI-H226 lung
[3] = test system: NCI-H322M lung
[4] = test system: HOP-62 NSCLC
[5] = test system: NCI-H460 lung
[6] = test system: HOP-92 NSCLC
[7] = test system: A549/ATCC NSCLC
[8] = test system: 786-0 renal
[9] = test system: COLO 205 colon
[10] = test system: DU-145 prostate
[11] = test system: K-562 leukemia
[12] = test system: MALME-3M melanoma
[13] = test system: MDA-MB-231 breast
[14] = test system: RXF 393 renal
[15] = test system: SF-268 CNS
[16] = test system: SF-295 CNS
[17] = test system: SF-539 CNS
[18] = test system: UACC-257 melanoma
[19] = test system: M14 melanoma

Measured: growth

COc1ccc2nc(-c3ccc(Cl)cc3)cc(-c3nnc(SCC(=O)Nc4ccc(C(C)=O)cc4)n3-c3ccccc3)c2c1
inactive: [1] 100% | [2] 99.1% | [3] 91.5% | [4] 100% | [5] 102% | [6] 111% | [7] 93.2% | [8] 91.4% | [9] 101% | [10] 105% | [11] 104% | [12] 92.9% | [13] 86.8% | [14] 102% | [15] 87.3% | [16] 102% | [17] 85.4% | [18] 110% | [19] 93.8%

CC(=O)N1N=C(c2ccc3c(c2)OCO3)CC1c1c(C)nn(-c2ccccc2)c1N(C)Cc1ccccc1 (centres undefined)
inactive: [1] 86.9% | [2] 76.3% | [3] 89.6% | [4] 77.1% | [5] 79.1% | [6] 46.1% | [7] 50.6% | [8] 85.5% | [9] 79.3% | [10] 94.6% | [11] 56.5% | [12] 84.8% | [13] 81% | [14] 79.2% | [15] 74.4% | [16] 68.9% | [17] 94.5% | [18] 56.7% | [19] 77.2%

Cc1ccccc1NC(=O)N/C(N)=N/c1nc2ccccc2s1
inactive: [1] 31.8% | [2] 21% | [3] 39.2% | [4] 40.7% | [5] 11.7% | [6] 126% | [7] 22.7% | [8] 30.7% | [10] 17.5% | [12] 50.4% | [13] 43.2% | [15] 48.7% | [16] 11.8% | [18] 67.4%
active: [9] 6.68% | [11] 6.45% | [14] -2.64% | [17] -17.9% | [19] 9.91%

COc1ccccc1NC(=O)c1sc2nc3c(cc2c1N)C(=O)CCC3
inactive: [1] 66.7% | [2] 76.2% | [3] 59.7% | [4] 100% | [5] 19.3% | [6] 37.5% | [7] 34.2% | [8] 89.1% | [9] 26.4% | [10] 86.6% | [11] 41.5% | [12] 58.2% | [13] 57.5% | [14] 77% | [15] 102% | [16] 25.7% | [17] 66.2% | [18] 58.5% | [19] 47.1%

CCCCCCC(CC#N)(CCC)CCCC (centres undefined)
inactive: [1] 110% | [2] 96.7% | [3] 113% | [4] 111% | [5] 98.9% | [6] 73.9% | [7] 103% | [8] 108% | [9] 129% | [10] 121% | [11] 106% | [12] 100% | [13] 106% | [14] 106% | [15] 115% | [16] 39.5% | [17] 85.3% | [18] 104% | [19] 110%

O=C(c1ccccc1)C(CN1CCCCC1)c1ccccc1 (centres undefined)
active: [6] -12.2% | [8] 1.38% | [11] 0.176% | [12] -3.92% | [17] -15.7% | [19] -74.3%
inactive: [1] 91.4% | [2] 91.6% | [3] 88.3% | [4] 68.2% | [5] 68.7% | [7] 79.9% | [9] 10.1% | [10] 23.2% | [13] 22.6% | [14] 42.4% | [15] 58.6% | [16] 98.8% | [18] 25.6%

O=C(CC(C(=O)c1ccccc1)N1CCN(Cc2ccccc2)CC1)c1ccccc1 (centres undefined)
inactive: [1] 84% | [2] 104% | [3] 112% | [4] 104% | [5] 104% | [6] 80.7% | [7] 98% | [8] 95.8% | [9] 70.3% | [10] 86.2% | [11] 19.5% | [12] 110% | [13] 96% | [14] 95% | [15] 106% | [16] 109% | [17] 93.8% | [18] 93.7% | [19] 77.9%

Clc1ccc2[nH]cc(-c3cncn3CCc3ccccc3)c2c1
inactive: [1] 45.6% | [2] 47.9% | [3] 65.5% | [4] 50.8% | [5] 68.5% | [6] 28% | [7] 59.7% | [8] 62.9% | [9] 44.3% | [10] 80.9% | [11] 26.9% | [12] 43.8% | [13] 65.9% | [14] 52.3% | [15] 46.3% | [16] 43.5% | [17] 69.7% | [18] 50.2% | [19] 68.6%

Cc1cc(=O)oc2cc(OCCn3c(C)nn(-c4ccc(Cl)cc4)c3=O)ccc12
inactive: [1] 45.8% | [2] 50.1% | [3] 58.7% | [4] 27.4% | [5] 17.2% | [6] 47.4% | [7] 30.2% | [8] 32.9% | [9] 10.6% | [10] 21.6% | [11] 16.3% | [12] 32.9% | [13] 47.5% | [14] 37.4% | [15] 50.3% | [16] 14% | [17] 29.5% | [18] 22.5% | [19] 14.7%

CC(=O)OCC(=O)[C@@]1(O)CC[C@H]2[C@@H]3CCC4=CC(=O)CC[C@]4(C)[C@@]3(F)[C@@H](O)C[C@@]21C
inactive: [1] 108% | [2] 68.8% | [3] 129% | [4] 109% | [5] 94% | [6] 66.9% | [7] 78.4% | [8] 116% | [9] 97.8% | [10] 96% | [11] 108% | [12] 120% | [13] 103% | [14] 129% | [15] 91.5% | [16] 115% | [17] 90.8% | [18] 94.6% | [19] 85.7%

CC1(C)CC2(C)CC(=O)C1C(C(=O)O)C2C(=O)O (centres undefined)
inactive: [1] 106% | [2] 107% | [3] 104% | [4] 105% | [5] 112% | [6] 113% | [7] 109% | [8] 123% | [9] 107% | [10] 120% | [11] 104% | [12] 110% | [13] 107% | [14] 103% | [15] 105% | [16] 105% | [17] 108% | [18] 107% | [19] 119%

O=C1C(=O)/C(=C/c2ccccc2)CCCCCC/C1=C/c1ccccc1
inactive: [1] 42.3% | [2] 101% | [3] 94.5% | [4] 10.3% | [5] 90.4% | [6] 90.3% | [7] 86.1% | [8] 86.6% | [9] 99.6% | [10] 64.6% | [12] 90.9% | [13] 96.2% | [15] 60.6% | [16] 76.5% | [17] 103% | [18] 75.3% | [19] 50%
active: [11] 4.05% | [14] -11.6%

Nc1c(C(=O)Nc2cccc(Cl)c2)sc2nc3c(cc12)C(O)CCC3 (centres undefined)
active: [9] 5.9% | [10] 7.3% | [14] -25.4% | [17] -24.9%
inactive: [1] 29.8% | [2] 62.3% | [3] 62.3% | [4] 46.8% | [5] 11.2% | [6] 13.6% | [7] 24.7% | [8] 53.3% | [11] 10.6% | [12] 40.2% | [13] 42.6% | [15] 50.2% | [16] 13.7% | [18] 66.1% | [19] 17.1%

COc1cccc(/C=N\NC(=O)c2ccncc2)c1O
inactive: [1] 58.5% | [2] 61.8% | [3] 19% | [4] 50.8% | [5] 15.9% | [6] 55.1% | [7] 73.2% | [8] 35.5% | [9] 50.1% | [10] 51.7% | [11] 71.2% | [12] 68.3% | [13] 47.1% | [14] 57.3% | [15] 42.2% | [16] 55.8% | [17] 55.7% | [18] 49.6% | [19] 34.4%

COc1ccc2c3c(ccc2c1)C(=O)/C(=C\O)CC3
inactive: [1] 96.7% | [2] 106% | [3] 110% | [4] 114% | [5] 102% | [6] 96.4% | [7] 109% | [8] 103% | [9] 105% | [10] 111% | [11] 82.7% | [12] 135% | [13] 102% | [14] 119% | [15] 93.6% | [16] 107% | [17] 96.4% | [18] 101% | [19] 122%

O=C(/C=C/c1cccc(Nc2ccnc3cc(Cl)ccc23)c1)c1ccc(Cl)cc1
inactive: [1] 45.9% | [2] 49.5% | [3] 67.3% | [4] 50.2% | [5] 66.7% | [6] 45.8% | [7] 79.4% | [8] 58% | [9] 80.1% | [10] 59.6% | [11] 14.6% | [12] 62.5% | [13] 60.4% | [14] 71.9% | [15] 69.2% | [16] 40.2% | [17] 62.5% | [18] 61.3% | [19] 54.3%
